Shown are actives, neighbours in structure and some others; about 1.3% of the full set was active somewhere.
LAP4-GFP MLPCN = yeast TOR pathway LAP4-GFP modulation; S. cerevisiae LAP4-GFP multiplex, flow cytometry GFP, 3 h; median GFP as percent of DMSO wells; actives 0.34% (n = 320,000); GFP response vs DMSO, % at 10 µM;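 active = GFP response vs DMSO above a set limit, about the screen mean plus 3 SD, cut at about 150% in these data; inconclusive = under 70 cell events counted for the yeast strain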
MEP2 TOR yeast = modulators of TOR pathway MEP2-GFP in S. cerevisiae; actives 0.51% (n = 330,000); GFP response vs DMSO, % at 10 µM; S. cerevisiae MEP2-GFP strain, flow cytometry GFP, 3 h; 100% = DMSO control level;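 active = GFP response versus DMSO above a set limit, roughly screen mean plus 3 SD, cut at about 180% in these data; inconclusive = fewer than 70 cells counted for a yeast strain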;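 note: median GFP fluorescence of the barcode-gated MEP2-GFP cells per well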
CIT2 TOR yeast = alters CIT2-GFP fluorescence in TOR pathway yeast screen; GFP response vs DMSO, % at 10 µM; S. cerevisiae CIT2-GFP strain, flow cytometry, 3 h; 100 means same as DMSO wells; actives 0.065% (n = 320,000);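 active = GFP response relative to DMSO above a set limit, near the screen mean plus 3 SD, cut at about 150% in these data; inconclusive = Fewer than 70 cells measured for a yeast strain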;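 note: ratio of well median GFP fluorescence to mean of DMSO wells on the plate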
RPL19A TOR yeast = yeast TOR pathway RPL19A-GFP modulation. actives 0.3% (n = 330,000). S. cerevisiae RPL19A-GFP strain, flow cytometry, 3 h; active compounds read low. percent response vs DMSO, % at 10 µM;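 active = percent response vs DMSO below 50%; inconclusive = fewer than 70 events counted for the yeast strain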;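 note: median channel GFP fluorescence of the barcoded RPL19A-GFP strain; ratio of sample median GFP to plate DMSO average so 100% = DMSO; lower means less RPL19A-GFP as with rapamycin TOR inhibition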
Efflux pump mplx = inhibitors of Candida antifungal efflux pumps expressed in yeast; S. cerevisiae Candida pump triplex, Nile Red efflux; inhibition, % at 10 µM; actives 0.44% (n = 330,000);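 active = plate passing quality check with inhibition over a set limit, or well fluorescence over plate mean plus 4 SD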;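 note: Nile Red retained in pooled yeast measured as flow cytometry median fluorescence; 0% = buffer negative control and 100% = Enniatin B positive control; higher means more Nile Red kept so more efflux inhibition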
AGP1 TOR yeast = modulators of TOR pathway AGP1-GFP in S. cerevisiae; S. cerevisiae AGP1-GFP multiplex flow cytometry, 3 h; GFP as percent of DMSO wells; GFP response vs DMSO, % at 10 µM; actives 0.02% (n = 320,000);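 active = GFP response relative to DMSO above a set limit, near screen average plus 3 SD, cut at about 150% in these data; inconclusive = fewer than 70 cells counted for the yeast strain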;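 note: median GFP channel fluorescence of the gated AGP1 strain per well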
Cmpd fluor yeast = flagged as fluorescent in efflux inhibitor counter-screen; AID 588517; S. cerevisiae AD/pABC3, compound fluorescence, flow cytometry; fluorescence ratio to DMSO, % at 10 µM; actives 4% (n = 1,700); shares compounds with Efflux pump mplx;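 active = fluorescence ratio to DMSO above its plate's cutoff, the plate mean ratio plus 5 SD, cut at about 210% in these data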;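 note: unstained yeast with no Nile Red so the signal is compound autofluorescence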
CaMdr1 efflux inh = Candida Mdr1 efflux pump inhibition; inhibition, % at 10 µM; shares compounds with Efflux pump mplx; S. cerevisiae AD/CaMDR1, Nile Red efflux, flow cytometry; actives 1% (n = 1,700); in the data active = inhibition above about 26%;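 note: 0% = DMSO vehicle and 100% = reference inhibitor; higher means more Nile Red retained so more efflux inhibition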
CaCdr2 efflux inh = inhibitors of Candida albicans Cdr2 efflux pump; shares compounds with Efflux pump mplx; S. cerevisiae AD/CaCDR2, Nile Red retention, flow cytometry; Nile Red retention ratio vs DMSO, % at 10 µM; actives 4% (n = 1,700); AID 588520; in the data active = Nile Red retention ratio vs DMSO above about 190%;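 note: higher ratio means more blocking of Cdr2 efflux of the dye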
Cdr1 pump inh = inhibitors of Candida albicans Cdr1 efflux pump; inhibition, % at 10 µM; shares compounds with Efflux pump mplx; actives 1% (n = 1,700); S. cerevisiae AD/CaCDR1, Nile Red efflux, flow cytometry;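 active = inhibition above the screen-wide mean plus twice its standard deviation, cut at about 32% in these data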
* marks the source's active call; other numbers are inactive results.

Cn1c(-c2ccccc2)cc(=O)c2ccccc21 was read as LAP4-GFP MLPCN 100.6, MEP2 TOR yeast 101.2, CIT2 TOR yeast 100.2, RPL19A TOR yeast 97.6, Efflux pump mplx -0.1 and AGP1 TOR yeast 103.9.
Screening CN(C)c1ccc(N2C(=NC(=O)CCc3ccccc3)SC3CS(=O)(=O)CC32)cc1 (configuration not stated) returned LAP4-GFP MLPCN 96.4, MEP2 TOR yeast 98.3, CIT2 TOR yeast 97.7, RPL19A TOR yeast 99.2, Efflux pump mplx 1.0*, AGP1 TOR yeast 101.3, Cmpd fluor yeast 121.2, CaMdr1 efflux inh 0.9, CaCdr2 efflux inh 99.3 and Cdr1 pump inh 0.1.
`C=CCn1c(=O)[nH]c2nc3cc(N=CN(C)C)c(C)cc3nc2c1=O` gave LAP4-GFP MLPCN 110.7, MEP2 TOR yeast 107.9, CIT2 TOR yeast 116.2, RPL19A TOR yeast 105.7, Efflux pump mplx 1.7*, AGP1 TOR yeast 112.4, Cmpd fluor yeast 147.4, CaMdr1 efflux inh -0.2, CaCdr2 efflux inh 86.9 and Cdr1 pump inh -0.1.
`O=C(O)C(c1ccccc1)N1C(=O)/C(=C/c2cccs2)SC1=S` (configuration not stated) gave LAP4-GFP MLPCN 105.0, MEP2 TOR yeast 93.8, CIT2 TOR yeast 99.6, RPL19A TOR yeast 98.8, Efflux pump mplx -0.1 and AGP1 TOR yeast 100.0.
Screening COc1ccc(S(=O)(=O)N(C)C[C@@H]2Oc3c(NS(=O)(=O)c4cn(C)cn4)cccc3C(=O)N([C@@H](C)CO)C[C@@H]2C)cc1 returned Efflux pump mplx 0.1.
CCOc1ncccc1C(=O)OCc1ccc(C(=O)OC)cc1 was read as LAP4-GFP MLPCN 104.5, MEP2 TOR yeast 93.3, CIT2 TOR yeast 89.5, RPL19A TOR yeast 95.5, Efflux pump mplx 1.4*, AGP1 TOR yeast 90.2, Cmpd fluor yeast 118.0, CaMdr1 efflux inh 0.2, CaCdr2 efflux inh 122.6 and Cdr1 pump inh 0.0.
O=C1NC(=S)S/C1=C\c1ccc(SCc2ccco2)o1 was read as LAP4-GFP MLPCN 119.1, MEP2 TOR yeast 93.9, CIT2 TOR yeast 78.8, RPL19A TOR yeast 95.0, Efflux pump mplx 4.7*, AGP1 TOR yeast 76.2, Cmpd fluor yeast 125.4, CaMdr1 efflux inh 0.3, CaCdr2 efflux inh 156.6 and Cdr1 pump inh 0.3.
`C/C(=N\NC(=O)CC1(C)OCCO1)c1cccs1` gave LAP4-GFP MLPCN 95.5, MEP2 TOR yeast 102.4, CIT2 TOR yeast 106.1, RPL19A TOR yeast 103.1, Efflux pump mplx 6.5*, AGP1 TOR yeast 100.4, Cmpd fluor yeast 99.8, CaMdr1 efflux inh 0.0, CaCdr2 efflux inh 99.7 and Cdr1 pump inh -0.1.
`N#C/C(=C\c1ccc(N2CCOCC2)o1)c1ccccc1` gave LAP4-GFP MLPCN 121.0, MEP2 TOR yeast 110.9, CIT2 TOR yeast 91.2, RPL19A TOR yeast 99.8, Efflux pump mplx 0.1 and AGP1 TOR yeast 88.9.
Screening O=C(NC(=S)Nc1ccc2[nH]c(=O)[nH]c2c1)c1cncc(Br)c1 returned LAP4-GFP MLPCN 100.7, MEP2 TOR yeast 102.2, CIT2 TOR yeast 106.6, RPL19A TOR yeast 100.6, Efflux pump mplx 0.8*, AGP1 TOR yeast 100.9, Cmpd fluor yeast 103.4, CaMdr1 efflux inh -0.3, CaCdr2 efflux inh 101.5 and Cdr1 pump inh -0.1.
`COc1cc([N+](=O)[O-])ccc1NC(=O)NN1CCN(C)CC1` gave LAP4-GFP MLPCN 85.8, MEP2 TOR yeast 105.5, CIT2 TOR yeast 105.6, RPL19A TOR yeast 107.8, Efflux pump mplx 5.3*, AGP1 TOR yeast 99.5, Cmpd fluor yeast 84.4, CaMdr1 efflux inh 0.2, CaCdr2 efflux inh 93.2 and Cdr1 pump inh -0.2.
Screening COc1ccc2[nH]c(C(=O)O)c(CCNC(C)=O)c2c1 returned LAP4-GFP MLPCN 98.6, MEP2 TOR yeast 103.1, CIT2 TOR yeast 104.0, RPL19A TOR yeast 99.0, Efflux pump mplx 0.0 and AGP1 TOR yeast 106.2.
O=C1NC(=S)S/C1=C\c1ccc(SCc2ccccc2)o1 was read as LAP4-GFP MLPCN 129.5, MEP2 TOR yeast 113.3, CIT2 TOR yeast 102.6, RPL19A TOR yeast 97.8, Efflux pump mplx 4.5*, AGP1 TOR yeast 86.4, Cmpd fluor yeast 121.1, CaMdr1 efflux inh 0.3, CaCdr2 efflux inh 186.6* and Cdr1 pump inh 0.2.
For Cc1ccc(C(=O)N2CCC3(CC2)Oc2ccc(Cl)cc2C(=O)C32CC(c3ccccc3)=NO2)s1 (configuration not stated) the results were LAP4-GFP MLPCN 95.2, MEP2 TOR yeast 99.5, CIT2 TOR yeast 104.4, RPL19A TOR yeast 97.6, Efflux pump mplx -0.1, AGP1 TOR yeast 99.7, Cmpd fluor yeast 93.7, CaMdr1 efflux inh -0.3, CaCdr2 efflux inh 90.9 and Cdr1 pump inh 0.1.
Screening COc1ccc(C(=O)n2cnc3ccccc32)cc1[N+](=O)[O-] returned LAP4-GFP MLPCN 94.0, MEP2 TOR yeast 97.9, CIT2 TOR yeast 102.6, RPL19A TOR yeast 102.2, Efflux pump mplx -0.2 and AGP1 TOR yeast 99.3.
`OCC1(Cc2cccc(Cl)c2)CCCN(Cc2cnn(-c3ccccc3)c2)C1` (configuration not stated) gave LAP4-GFP MLPCN 100.5, MEP2 TOR yeast 96.2, CIT2 TOR yeast 97.8, RPL19A TOR yeast 94.6, Efflux pump mplx 0.1 and AGP1 TOR yeast 97.6.
Screening CCOc1ccccc1C(=O)Nc1ccc2nc(N3CCN(c4ncccn4)CC3)cc(C)c2c1 returned LAP4-GFP MLPCN 107.5, MEP2 TOR yeast 109.0, CIT2 TOR yeast 102.7, RPL19A TOR yeast 90.1, Efflux pump mplx 0.0 and AGP1 TOR yeast 97.1.
For CCN(CC)S(=O)(=O)c1ccc(C(=O)OCC(=O)NCCN2C(=O)CSC2=O)cc1 the results were LAP4-GFP MLPCN 99.8, MEP2 TOR yeast 99.5, CIT2 TOR yeast 101.1, RPL19A TOR yeast 103.7, Efflux pump mplx -0.1, AGP1 TOR yeast 111.2, Cmpd fluor yeast 109.5, CaMdr1 efflux inh 0.1, CaCdr2 efflux inh 112.2 and Cdr1 pump inh 0.1.
COc1ccc(OC)c(NC(=O)CSc2nncc3ccc(OC)c(OC)c23)c1 was read as LAP4-GFP MLPCN 100.7, MEP2 TOR yeast 108.5, CIT2 TOR yeast 95.2, RPL19A TOR yeast 99.3, Efflux pump mplx 0.3 and AGP1 TOR yeast 100.8.
`CCn1ncc(Br)c1C(=O)Nc1cc(C)cc(C)c1` gave LAP4-GFP MLPCN 96.6, MEP2 TOR yeast 99.9, CIT2 TOR yeast 104.0, RPL19A TOR yeast 101.1, Efflux pump mplx 6.5*, AGP1 TOR yeast 100.2, Cmpd fluor yeast 107.9, CaMdr1 efflux inh 0.0, CaCdr2 efflux inh 106.0 and Cdr1 pump inh 0.0.
